Screening data from PubChem BioAssay.
PG9 Ab binder: PG9 antibody binding by small molecule | TR-FRET gp120-PG9 antibody binding | inhibition, % at 6.7 µM | hit rate 0.43% among 360,000 | AID 624416; in the data active = inhibition above about 8.5%
MsrA inhibitor: inhibitors of bovine MsrA. inhibition, % at 15.5 µM. purified bovine MsrA, absorbance read-out. hit rate 0.75% among 360,000; in the data active = inhibition above about 4.5%;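 note: 0% = vehicle wells with enzyme and 100% = reference inhibitor wells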
MsrA act: activators of bovine methionine sulfoxide reductase A | purified bovine MsrA, absorbance read-out | activation, % at 10.6 µM | hit rate 0.3% among 360,000; in the data active = activation above about 7.5%;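 note: 0% = vehicle and 100% = reference activator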
rCAG binder: molecules binding r(CAG) RNA repeats; inhibition, % at 3 µM; r(CAG) RNA repeat, TO-PRO-1 dye displacement fluorescence; AID 651821; hit rate 1.3% among 370,000;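 active = inhibition above the plate cutoff, the mean of all test compounds on that plate plus 3 SD, cut at about 35% in these data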;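 note: 0% = DMSO alone and 100% = 100 µM mitoxantrone as full dye displacement; higher means more dye released from RNA so lower well fluorescence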
HGIII-sPLA2 inh: Blocks human group III sPLA2 activity; AID 743126; inhibition, % at 12.2 µM; hit rate 0.56% among 370,000; QFRET BODIPY PC-A2 liposome hydrolysis, fluorescence;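 active = inhibition above mean plus 3 SD of compounds lying within the high and low control bounds, cut at about 19% in these data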;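 note: 0% = median of test compound wells and 100% = no enzyme DMSO wells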
Target sequence (Q9NZ20 whole entry, looked up): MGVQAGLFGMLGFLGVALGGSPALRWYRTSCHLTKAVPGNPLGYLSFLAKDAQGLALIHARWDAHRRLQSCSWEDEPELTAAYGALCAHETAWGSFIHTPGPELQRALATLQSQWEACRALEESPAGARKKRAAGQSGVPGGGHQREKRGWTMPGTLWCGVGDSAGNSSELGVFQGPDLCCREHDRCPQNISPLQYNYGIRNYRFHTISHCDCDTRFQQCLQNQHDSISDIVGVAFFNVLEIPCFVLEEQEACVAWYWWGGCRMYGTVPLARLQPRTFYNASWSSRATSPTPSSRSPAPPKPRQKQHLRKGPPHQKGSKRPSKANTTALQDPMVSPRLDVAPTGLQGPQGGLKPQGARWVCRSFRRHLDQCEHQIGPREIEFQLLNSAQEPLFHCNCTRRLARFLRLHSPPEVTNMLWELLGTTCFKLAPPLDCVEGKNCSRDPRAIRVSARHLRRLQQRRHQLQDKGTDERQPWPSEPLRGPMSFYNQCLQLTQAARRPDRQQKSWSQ
PG9 bind confirm: confirmation of small molecules binding HIV-1 gp120 antibody PG9; shares compounds with PG9 Ab binder; TR-FRET PG9 antibody binding, biochemical; inhibition, % at 6.7 µM; hit rate 90% among 1,500; AID 651571; in the data active = inhibition above about 9%
PGV04 counter: binds control antibody PGV04 in PG9 binder counter-screen. shares compounds with PG9 Ab binder. TR-FRET PGV04 antibody-gp120 binding, biochemical. inhibition, % at 6.7 µM. hit rate 95% among 1,500; in the data active = inhibition above about 9.5%
PG9 binder DR: small molecules binding HIV-1 gp120 antibody PG9; shares compounds with PG9 Ab binder; TR-FRET PG9 antibody-gp120 binding inhibition; IC50, µM; 95 tested, under 10 active; AID 651848; in the data active = IC50 below about 10 µM
PGV04 binding DR: counter-screen for PG9 binders: binding to control antibody PGV04. shares compounds with PG9 Ab binder. TR-FRET binding to control antibody PGV04. IC50, µM. hit rate 20% among 95. AID 651937
PG126 DR counter: PG126 binding, dose response counter-screen. hit rate 20% among 95. TR-FRET binding to antibody PG126, counterscreen. shares compounds with PG9 Ab binder. IC50, µM
* = called active by the depositor; i = inactive; . = not tested or not shown. Rows were chosen to be rich in hits. Some 3.2% of all compounds tested hit in one or more screens of this group. Cut-off read from the data, not from the text of the source, unless noted: active = IC50 below about 9 µM; inactive = the rest.

SMILES	PG9 Ab binder	MsrA inhibitor	MsrA act	rCAG binder	HGIII-sPLA2 inh	PG9 bind confirm	PGV04 counter	others
CCOC(=O)C1Nc2ccc(C(F)(F)F)cc2C2c3ccccc3CC12 (centres undefined)	-1	1	0	-1	0	.	.
COC(=O)c1ccc(N2C(=O)CC(N3CCOCC3)C2=O)cc1 (centres undefined)	13*	-1	-1	2	-4	7	9.3*
Clc1ccc(-n2c(SCc3cccc4ccccc34)nnc2-c2ccccc2)cc1	.	.	.	6	-9	.	.
COc1ccccc1NC(=O)c1ccccc1NS(C)(=O)=O	-5	0	-4	8	-7	.	.
O=S(=O)(CC1NCCc2ccccc21)NCCc1ccccc1 (centres undefined)	.	.	.	2	7	.	.
O=c1[nH]c(/C=C/c2cccc3ccccc23)nc2ccccc12	33*	0	-1	2	-5	45*	46*
COc1ccccc1/C=N/NC(=S)Nc1cccnc1	-5	4	-2	0	8	.	.
Nc1cc(Cl)ccc1C(=O)OCC(=O)NC1CCCCC1	30*	-1	-2	0	-1	29*	41*
CCCCN1C[C@@H](COCc2ccccc2)Oc2cc(F)ccc2S1(=O)=O	.	.	.	1	1	.	.
O=C(c1ccc(O)cc1)c1ccc(O)cc1O	-2	3	-4	1	-3	.	.
Cc1ccc(/C=N/n2c(-c3cccs3)n[nH]c2=S)cc1	-1	2	5	20	3	.	.
Cc1cc(C)nc(N2CCC(C(=O)N(C)CCc3ccccc3)CC2)n1	.	.	.	-3	12	.	.
O=[N+]([O-])c1ccc(/C=N/Nc2ccnc3cc(Cl)ccc23)o1	-5	4	-5	26	0	.	.
COc1ccccc1Cn1c(=S)[nH]c2ccc(F)cc2c1=O	32*	-1	-2	8	2	18*	17*	PG9 binder DR=i;PGV04 binding DR=i;PG126 DR counter=i
COC(=O)[C@]12C[C@H](CC(=O)NCc3ccccc3)C(=O)N(Cc3cccc4ccccc34)C1=C[C@H](C(C)(C)C)O[C@@H]2C	.	.	.	6	-10	.	.
CC(C)(C)Cc1nnc(NS(=O)(=O)c2ccccc2)s1	9.0*	3	-5	9	-10	11*	17*
O=c1[nH]c(=O)c2[nH]c(=S)n(-c3ccccc3)c2[nH]1	-6	0	2	1	12	.	.
O=C1NC(=S)S/C1=C/c1ccc(N2CCOCC2)o1	.	.	-6	.	.	.	.
CCOc1ccc(Nc2nc3ccccc3c(=O)s2)cc1	17*	0	-4	-2	11	18*	20*
Cc1cc(C)c(NC(=O)CSc2nc3ncc(Br)cc3[nH]2)c(Cl)c1	35*	-1	-5	6	-12	39*	63*
CCOC(=O)c1nn(-c2ccc(Cl)cc2)c2nc(CC)c(C#N)c(=O)n12	16*	0	-10	-2	-1	20*	25*
FC(F)(F)c1ccccc1C(C#Cc1ccccc1)NCc1ccc2c(c1)OCO2 (centres undefined)	.	.	.	2	3	.	.
Cc1cc(OCC(=O)NCCc2ccc(S(N)(=O)=O)cc2)c2c(C)c(C)c(=O)oc2c1	10*	-1	-2	9	4	14*	25*
COc1ccc2c(c1)oc(=O)c1c3ccccc3[nH]c21	13*	1	-4	10	-3	8.9*	21*
COc1ccc(/C(O)=C2/C(=O)C(=O)N(CCN(C)C)C2c2cccnc2)cc1C (centres undefined)	13*	1	-12	1	-1	22*	28*
SMILES	PG9 Ab binder	MsrA inhibitor	MsrA act	rCAG binder	HGIII-sPLA2 inh	PG9 bind confirm	PGV04 counter	others
O=C(Nc1ccc2ccccc2c1)NC1CCCCN(Cc2cccc(Cl)c2)C1=O (centres undefined)	.	.	.	5	4	.	.
O=C(N/N=C/c1ccc2c(c1)OCO2)/C(=C/c1ccc2c(c1)OCO2)NC(=O)c1ccccc1	1	4	-1	12	-3	.	.
CCOC(=O)COc1cccc2c(=O)n(CC(=O)N3CCc4ccccc43)ccc12	14*	-1	-6	2	-1	21*	25*
COc1ccc(C(=O)Nc2nnc(Cc3ccc(OC)c(OC)c3)s2)cc1	9.5*	1	-2	24	8	11*	20*
CCN(C(=O)c1cc2c(=O)[nH]c3ccc(C)cc3c2s1)c1ccc(F)cc1	15*	0	-4	4	1	14*	24*
COc1ccc2nc(SC)c(C#N)cc2c1	13*	1	-2	0	4	26*	58*
O=C(CCn1nnc2ccccc21)Nc1nnc(-c2ccccc2F)s1	13*	1	3	4	-3	23*	38*
Cc1cccc2c1N(CCCOc1ccc(C(C)(C)C)cc1)C(=O)C2=O	.	.	0	.	.	.	.
Cc1ccc(S(=O)(=O)N/N=C/c2ccccc2F)cc1[N+](=O)[O-]	-2	1	-5	8	-2	.	.
CCCCn1c(SCC(=O)NCc2ccccc2)nc2ccc(N3CCOCC3)cc2c1=O	19*	0	-2	4	2	35*	56*
O=C(Nc1nc(=O)c2ccccc2s1)c1ccc(Cl)cc1	25*	1	-5	1	-2	50*	68*
O=S(=O)(c1ccc(CN2CCOCCOCCN(Cc3ccc(S(=O)(=O)C(F)(F)F)cc3)CCOCC2)cc1)C(F)(F)F	.	.	.	.	-5	.	.
COC(=O)c1c(NC(=O)c2ccccc2C(=O)O)sc2c1CCCC2	-2	3	-3	24	-1	.	.
COc1cccc(/C=N/NC(=S)NC2CC3CCC2C3)c1OC (centres undefined)	-2	1	0	0	-2	.	.
O=C(N/N=C/c1ccc([N+](=O)[O-])o1)c1cn(-c2ccccc2)nc1-c1ccc(Cl)cc1	-1	-1	-7	8	2	.	.
COC(=O)c1cccc(Cn2ccc3ccc(-c4ccc5ccn(Cc6cccc(C(=O)OC)c6)c5c4)cc32)c1	.	.	.	22	6	.	.
CCCN1C(=O)C2(/C(=C(\O)c3ccc4c(c3)OCCO4)C(=O)C(=O)N2CCCOC)c2ccccc21 (centres undefined)	.	.	-5	.	.	.	.
COC(=O)[C@]12C[C@H](CC(=O)NCCCN3CCCC3=O)C(=O)N(Cc3ccccc3)C1=C[C@H](COCc1ccccc1)O[C@@H]2C	.	.	.	0	2	.	.
CC(C)c1ccc(N(CC(=O)NCc2ccc(F)cc2)C(=O)c2snc(C(N)=O)c2N)cc1	11*	0	-4	4	-3	18*	23*
Cc1ccc(-c2noc(-c3cccs3)n2)cc1	8.8*	1	-3	-1	9	26*	28*
O=C(O)CC1(CC(=O)Nc2ccc3c(c2)C(=O)OC3)CCCCC1	0	-2	-1	0	2	.	.
